# Source: PubChem BioAssay (National Center for Advancing Translational Sciences (NCATS))
# NPC1 promoter act: NPC1 promoter activation. Huh7 NPC1 promoter luciferase reporter, 24 h. Potency, µM (doses to about 9.22 µM), hits mostly activators. 2.4% of 320,000 active; note: nearly all actives have a fitted effect of over 60% in size
#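 Huh7 cells stably carrying NPC1 promoter–luciferase, plated in Opti-MEM with 10% FBS for 2 h, were exposed to compound in DMSO for 24 h at 37 °C; luciferase reagent was added for 10 min and luminescence read.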
# SMN2 splice enh: enhancers of SMN2 splice variant expression. HEK293 SMN2-luciferase splicing reporter, luminescence, 30-36 h. Potency, µM (titrated, usually from 46.1 µM), usual class: activators. 2.8% of 210,000 active; note: nearly all actives have a fitted effect of over 55% in size
#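 HEK293 cells carry an SMN2 […]–luciferase reporter in which exon 7 inclusion puts luciferase in frame. Cells were plated 10-12 h before compound addition, then incubated 30-36 h at 37C. ONE-Glo luminescence was read; sodium butyrate at 4.5 mM final served as control.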
# FLuc modulator: inhibits or activates purified firefly luciferase, miR-21 counter-screen | 6.9% of 360,000 active | purified FLuc, Km substrates, luminescence inhibition | Potency, µM (top dose mostly 57.5 µM), hits mostly inhibitors | P08659 | AID 588342; note: nearly all actives have a fitted effect of over 55% in size
# Target sequence (P08659 whole entry, looked up): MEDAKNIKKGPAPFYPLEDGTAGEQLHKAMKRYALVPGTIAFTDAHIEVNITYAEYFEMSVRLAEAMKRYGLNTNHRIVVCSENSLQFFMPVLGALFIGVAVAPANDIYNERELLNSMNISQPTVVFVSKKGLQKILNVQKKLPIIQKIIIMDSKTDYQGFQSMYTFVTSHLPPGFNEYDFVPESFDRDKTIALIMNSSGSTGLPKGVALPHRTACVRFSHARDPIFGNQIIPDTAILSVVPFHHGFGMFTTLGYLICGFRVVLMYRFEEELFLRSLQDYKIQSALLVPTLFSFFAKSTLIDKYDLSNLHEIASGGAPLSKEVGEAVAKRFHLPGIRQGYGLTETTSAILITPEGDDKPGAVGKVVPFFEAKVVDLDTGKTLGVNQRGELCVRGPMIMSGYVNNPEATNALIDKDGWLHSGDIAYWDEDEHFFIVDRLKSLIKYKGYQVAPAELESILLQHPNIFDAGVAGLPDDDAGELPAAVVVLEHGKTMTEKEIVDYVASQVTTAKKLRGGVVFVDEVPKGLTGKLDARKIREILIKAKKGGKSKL
#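 Purified P. pyralis luciferase, 10 nM final, with Km-level 10 uM D-luciferin and 10 uM ATP in 50 mM Tris acetate pH 7.5, 10 mM Mg acetate, 0.01% Tween-20, 0.05% BSA; 6-point qHTS titration about 60 µM downward; luminescence read.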
# ELG1 genotox: genotoxicity induction in ELG1-luciferase HEK293T cells; HEK293T ELG1-luciferase reporter, luminescence, 16 h; Potency, µM (top dose mostly 46 µM), most hits filed as activators; 1.3% of 330,000 active; note: nearly all actives have a fitted effect of over 60% in size
#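 Luminescence read-out: rising ELG1-luciferase signal, reflecting elevated ELG1 protein under genetic stress, flags genotoxic compounds. Cells were treated for 16 hr at 37 °C before ONE-Glo detection.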
# Luc counter: blocks Kinase-Glo luciferase, a counter-screen artifact; Kinase-Glo luciferase, ATP luminescence, 8 min; Potency, µM (titrated, usually from 38.3 µM), usual class: inhibitors; 0.28% of 200,000 active; Q27757; note: nearly all actives have a fitted effect of over 60% in size
#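 Substrate mix (final 50 mM imidazole pH 7.2, 50 mM KCl, 7 mM MgCl2, 10 uM ATP, 0.01% Tween 20, 0.05% BSA) plus pin-tool compound, then Kinase-Glo detection mix; 8 min ambient, luminescence read.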
# Rab9 promoter act: Rab9 promoter activation. Potency, µM (doses to about 9.22 µM), actives largely listed as activators. Huh7 Rab9 promoter-luciferase reporter, luminescence, 24 h. 2.8% of 320,000 active. AID 485297; note: nearly all actives have a fitted effect of over 60% in size
#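 Huh7 cells stably carrying Rab9 promoter–luciferase reporter, plated 1500 cells/well, compound added after 2 h and incubated 24 h at 37 °C; luciferase luminescence then read after 10 min with detection reagent.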
# Numbers stand for hits; – = inactive; ? = inconclusive; · = not tested or not shown; [ ] = dose if it differs, or a comment. Shown are actives, neighbours in structure and some others; about 7.3% of the full set was active somewhere. Calls come from the whole dose curve; as a rule, active = well fitted curve in the direction sought with a large enough effect; inconclusive = small, poorly fitted or top-dose-only effect, or another doubt; inactive = no such curve, though single readings can be large; an effect the other way counts as inactive or inconclusive.
SMILES,NPC1 promoter act,SMN2 splice enh,FLuc modulator,ELG1 genotox,Luc counter,Rab9 promoter act
Cc1ccc(CSc2nc3ccncc3n2Cc2nc(-c3ccc(Cl)cc3)oc2C)cc1,·,–,?,·,·,·
Cn1c(SCC(=O)Nc2nnc(-c3ccccc3)o2)nnc1C1CC1,–,·,13.5µM,–,·,–
COC(=O)Nc1nnc(-c2ccccc2OC)s1,3.5µM,·,11µM,?,·,2.2µM
CC(C)(C)NC(=O)c1ccccc1-c1nc(-c2ccccc2Cl)no1,–,–,12µM,–,–,–
COc1ccc2[nH]c3c(c2c1)CCn1c-3nc2ccccc2c1=O,0.199µM,1.58µM,0.477µM,?,–,0.251µM
Cc1ccc(C(=O)Nc2ccc(S(=O)(=O)Nc3cnc4ccccc4n3)cc2)cc1,–,·,27µM,–,·,–
Cc1cccc(-n2ncc3c(Nc4c(C)n(C)n(-c5ccccc5)c4=O)ncnc32)c1,–,–,–,–,–,–
O=C(CSc1nnc2scc(-c3ccc(Cl)cc3)n12)Nc1ccccc1F,·,–,–,·,·,·
COc1ccc([C@]23Cc4cc(OC)c(OC)cc4C(O2)C2=C(CCCC2=O)O3)cc1,–[1.84 µM],·,?,·,·,–[1.84 µM]
Cc1cccc(-c2nc(SCC(=O)NCC3CCCO3)c3c(=O)n(C)c(=O)n(C)c3n2)c1 (stereo not drawn),·,·,–,·,·,·
Cc1ccc2oc(-c3cccc(NC(=O)c4sc5c([N+](=O)[O-])cccc5c4Cl)c3)nc2c1,·,–,–,·,·,·
Cn1c(NCc2ccccc2O)nc2ccccc21,4µM,?,21µM,?,–,2.8µM
COc1cc2c(cc1NC(=O)COCC(=O)O)oc1ccccc12,–,·,17µM,–,·,–
Cc1ccc2nc(NC(=O)CSCC(=O)OCC(=O)c3ccccc3)sc2c1,–,–,17µM,–,–,–
O=C(Cn1cnc2c(oc3nc4c(cc32)CCCC4)c1=O)Nc1ccccc1,–,·,–,–,·,–
O=C(COC(=O)c1ccccc1Nc1ccccc1)c1ccccc1,–,–,13µM,–,–,–
N/C(=N\OC(=O)Cc1cccs1)c1cccc([N+](=O)[O-])c1,–,–,?,–,–,–
CN(C)c1ccc(/C=N\NC(=O)c2ccc(Cn3cc(Cl)cn3)cc2)cc1,–,–,12µM,–,–,–
CCN(CC)C(=O)c1sc(NC(=O)c2ccc(Br)o2)c(C(=O)OC)c1C,–,–,–,–,–,–
CN1CCN(c2nc(-c3ccc(Cl)s3)cs2)CC1,–,–,17µM,–,–,?
CCCc1ccc(C(=O)Cn2nc(C(=O)O)c3ccccc3c2=O)cc1,–,–,?,–,–,–
CSc1cnc2c(=O)n(C)c(=O)[nH]c2n1,–,–,–,–,–,–
COc1ccc(-c2cc3c(=O)n(CC(=O)NCc4cccnc4)ncn3n2)cc1,1.6µM,·,2.1µM,?,·,3.5µM
Cc1ccc(NC(=O)CN2CCSc3ccc(S(=O)(=O)N4CCCC4)cc32)cc1C,·,·,–,·,·,·
CC1CCc2nc(NC(=O)C3COc4ccccc4O3)sc2C1 (stereo not drawn),?,–,0.536µM,?,–,?
SMILES,NPC1 promoter act,SMN2 splice enh,FLuc modulator,ELG1 genotox,Luc counter,Rab9 promoter act
Cc1cccc(CNC(=O)c2ccc3nc(Cc4ccccc4F)oc3c2)n1,3.5µM,·,27µM,?,·,3.5µM
Cc1cccc(NC(=O)Cn2c(=O)c3cccn3c3ccccc32)c1C,·,·,–,·,·,·
Cc1cc2c(c3oc(=O)c4ccccc4c13)CN(Cc1ccc(F)cc1)CO2,·,–,–,·,·,·
CCn1c(C)nc2cc(C(=O)N=Nc3c(O)[nH]c4ccccc34)ccc21,?,–,6µM,?,–,?
COc1cc2cc3c4cc(OC)c(OC)cc4cc[n+]3c(C)c2cc1OC,·,–,·,·,–,·
CSc1nnc(-c2ccccc2N=Cc2c(C)[nH]n(-c3ccccc3)c2=O)c(=O)[nH]1,–,–,–,–,–,–
Cc1ccc2c(C)c(C(=O)Nc3cccnc3)oc2c1,–,–,6.7µM,?,–,?
CCOc1cc(C(=S)N2CCCC2)ccc1OCc1ccccc1,–,·,–,–,·,–
CCOC(=O)c1c(NC(=O)c2cc(=O)c3cc(C)cc(C)c3o2)sc(C)c1C,·,–,–,·,·,·
C[C@H]1O[C@@H](n2cc(F)c(=O)[nH]c2=O)[C@H](O)[C@H]1O,–,·,·,·,·,–
Cc1ccc(C)c(OCC(=O)Nc2cccc(C(=O)O)c2)c1C,?,12.6µM,10.7µM,?,–,?
CCOc1ccc(NC(=O)c2ccc3c(=O)n4nc(Nc5ccccc5C)sc4nc3c2)cc1,·,·,–,·,·,·
O=c1oc(-c2ccccc2F)nc2scc(-c3ccccc3)c12,–,·,4.8µM,?,·,?
Cc1ccccc1C(=O)NC(CC(C)C)C(=O)OCc1cc(=O)n2cc(Br)ccc2n1 (stereo not drawn),3.98µM,11.2µM,13.5µM,?,–,?
COc1ccc(NC(=O)Cn2c(=O)n(-c3cccc(C)c3)c(=O)c3c2c2cc(C)ccc2n3C)cc1OC,·,–,–,·,·,·
CCCC(=O)OC1CC(C)N(C(=O)c2ccccc2)c2ccc(C)cc21 (stereo not drawn),–,–,–,–,–,–
CC(C)(C)N1C(=O)c2ccc(C(=O)Nc3ccc(C(=O)O)cc3)cc2C1=O,–,·,11µM,–,·,–
CN1CCN(c2ccc(NC(=O)c3ccc(-c4ccc(Cl)cc4)o3)cc2)CC1,–,·,24µM,–,·,–
COc1cccc(/C=N/NC(=S)Nc2cccc(C(=O)O)c2)c1,2µM,14µM,1.7µM,–,–,3.2µM
N#Cc1ccc(NC(=O)CCc2nc3ccccc3s2)cc1,–,–,–,–,–,–
O=C(CCl)N(C/C=C/c1ccccc1)c1ccc2c(c1)OCCO2,–,–,24µM,–,–,–
O=C(CCl)Nc1cccc(Oc2ccccc2)c1,–,–,17µM,–,–,–
O=c1[nH]nc(-c2ccc(F)cc2)cc1-c1ccccc1,–,·,–,–,·,–
COc1cccc(NC(=O)c2cc3ccccc3cc2OC)c1,–,·,9.5µM,?,·,–
COc1cccc(-n2ccn(CC(=O)Nc3ccccc3F)c(=O)c2=O)c1,·,·,–,·,·,·
SMILES,NPC1 promoter act,SMN2 splice enh,FLuc modulator,ELG1 genotox,Luc counter,Rab9 promoter act
CCN(c1ccc(NC(=O)COC(=O)c2ccc(C)c(S(=O)(=O)N3CCOCC3)c2)cc1)C(C)C,·,–,17µM,·,–,·
CCS(=O)(=O)N1CCc2cc(C(=O)N3CCN(c4cccc(C(F)(F)F)c4)CC3)ccc21,·,·,–,·,·,·
C=CCOC(=O)N[C@@H](CC(C)C)/C(C(=O)OC)=C(\C)NCc1ccccc1,·,–,·,·,–,·
O=C(Oc1ccc(-c2cnc3ccccc3n2)cc1)c1cccc([N+](=O)[O-])c1,?,31.6µM,?,7.31µM,–,?
O=C(Nc1ccc2c(c1)OCO2)c1noc2c1CCCC2,0.79µM,·,1.5µM,0.65µM,·,0.63µM
C=CCN(C(=O)c1oc2c(Cl)cc(C)cc2c1C)C1CCS(=O)(=O)C1 (stereo not drawn),3.5µM,·,11µM,?,·,3.5µM
Cc1ccc2oc(=O)n(CCCOc3ccccc3)c2c1,?,–,24µM,?,–,?
O=C(Nc1ccc2[nH]ccc2c1)c1ccccc1,0.56µM,·,3.4µM,?,·,1.4µM
CCCCn1c(/N=C/c2ccc3c(c2)OCO3)nc2ccccc21,–,–,8.5µM,–,–,–
O=C1CC(c2nnc(Cc3ccc(F)cc3Cl)o2)CN1c1ccccc1 (stereo not drawn),·,–,–,·,·,·
